For 32 molecules, INHIBITION results are on record in ChEMBL document CHEMBL4513216, “Probing the Open Global Health Chemical Diversity Library for Multistage-Active Starting Points for Next-Generation Antimalarials” (ACS Infect Dis, 2020).

About 8,600 (12%) of roughly 69,000 compounds showed an effect of 50% or more. The entries come from a sample that favours strong results as a whole.

The experiment concerns Plasmodium berghei. The experiment in a line: Screen against P. berghei liver stage (PbLuc), transformed with Luciferase, at 10uM. Conditions: tested at 10 uM. The class given is functional, HepG2.
Consider `Fc1ccc(CN2CCCC(c3nccnc3-n3ccnc3)C2)cc1` (configuration not stated), for which the INHIBITION is reported as 6.32%.

Turning to `COc1cc(NC(=O)c2ccc(C)c(F)c2)c(C(=O)N(C)C)cc1OC`, the INHIBITION was 14%.

On to `COCC(=O)N1CCC(c2nc3ccc(-c4ccccc4)cn3n2)CC1`, for which the INHIBITION was -28.2%.

As to `CC(=O)N1CCC(c2cccc(Oc3ccccc3)n2)CC1`, the INHIBITION amounted to 9.98%.

As to `CS(=O)(=O)N1CC2(CCCN2Cc2ccc(Cl)cc2)Cc2ccccc21` (configuration not stated), the INHIBITION came to 23.4%.

`Cc1cccc(CN2CC3(CCN(C4CCOC4)CC3)OCC2=O)n1` (configuration not stated): the INHIBITION is 5.56%.

Take `Cc1ccoc1C(=O)NCC(c1ccccc1Cl)N1CCOCC1` (configuration not stated): the INHIBITION was 30.5%.

Turning to `Cc1cc(C2CCC2)nc(N2CCC3(CCCNC3=O)C2)n1` (configuration not stated), the INHIBITION was 42.5%.

As to `COc1ccc2c(ccn2CCN)c1`, the INHIBITION is 34.7%.

Consider `CN1[C@H](Cn2cncn2)C[C@@H]2CN(Cc3ccsc3)CC[C@@H]21`, for which the INHIBITION came out at 54.8%.

As to `Cc1cc(C)n(CCCNc2ncnc3c2NC(=O)CN3)n1`, the INHIBITION was 57.3%.

For `CCc1nccn1-c1cccc(C2CCCN2S(=O)(=O)N(C)C)n1` (configuration not stated), the INHIBITION is listed as 36.7%.

In the case of `CS(=O)(=O)N[C@@H]1CN(C(=O)c2cccnc2)[C@@H]2CCCO[C@@H]21`, the INHIBITION stood at 56.7%.

Consider `CCn1cc(S(=O)(=O)NC(CO)Cc2c[nH]c3ccccc23)cn1` (configuration not stated), for which the INHIBITION was found to be 19.3%.

For the molecule `Cc1nn(C)cc1S(=O)(=O)N(C)[C@@H]1CCC[C@@H](n2ccnc2)[C@@H]1O`, the INHIBITION is recorded as 23%.

As to `COc1ccccc1-n1nc(-c2ccco2)n(CC(=O)NC2CC2)c1=O`, the INHIBITION stood at 27.6%.

As for `CCN1CCOC(CNCc2ccccc2OCc2cccnc2)C1` (configuration not stated), the INHIBITION is reported as -46.55%.

On to `COCCCNC(=O)Nc1ccc(-n2cncn2)c(C(F)(F)F)c1`, for which the INHIBITION turned out to be -37.55%.

Consider `CC(C)n1nc(CN2CCOCC2)c2c1CN(C(=O)c1ccno1)C2`, for which the INHIBITION is recorded as 62.3%.

Turning to `NC(=O)c1cccc(-c2cnc(C3CCCNC3)cn2)c1` (configuration not stated), the INHIBITION was found to be 34.3%.

In the case of `Cc1nc(CN2CCCC(CCc3c(F)cccc3F)C2)c[nH]1` (configuration not stated), the INHIBITION was 25.1%.

As to `Cc1nc(-c2ccccc2)cc(C2CCNCC2)n1`, the INHIBITION was -25.3%.

On to `O=c1ccc(-n2ccnc2)nn1CCNS(=O)(=O)c1ccccc1Cl`, for which the INHIBITION was found to be 35.1%.

For `Cc1nn(C)c(N(C)C)c1CNCc1cccnc1-n1cncn1`, the INHIBITION was found to be 26.1%.

Turning to `CC(C)c1cc(C2CCN(C(=O)Cn3cnc4ccccc43)CC2)[nH]n1`, the INHIBITION is listed as 86.6%.

For the molecule `CC(=O)NCC(=O)N1Cc2nccn2CC(CN(C)C(C)C)C1` (configuration not stated), the INHIBITION is on record as 5.44%.

On to `COCCOc1cccc(CNCC2CN(C)CCO2)c1` (configuration not stated), for which the INHIBITION is 7.12%.

Consider `COc1ccc(C[C@H]2CN(C3CCOCC3)CC[C@H]2OCC2CC2)cc1`, for which the INHIBITION was -24.5%.

In the case of `OCCN(Cc1nc(-c2ccc3c(c2)OCO3)no1)Cc1cccs1`, the INHIBITION is recorded as 17.6%.

`CCCn1[nH]c(CNc2cccc(Cl)c2)nc1=O`: the INHIBITION is given as 46.4%.

Regarding `CC(C)(C)c1cc(NC(=O)CN2CCCC2Cn2cccn2)on1` (configuration not stated), the INHIBITION came to 53%.

In the case of `CC1COCCN1Cc1nc(-c2ccc(F)cc2)no1` (configuration not stated), the INHIBITION was found to be -0.113%.
